# Reference: PubChem BioAssay (EPA / NIEHS)
# Results filed as inconclusive are left out. Activity calls are given as the source filed them. The calls were made as follows: active = hit-call score of the fitted dose curve at least 0.9, where 1 is the maximum; inconclusive = response in the unintended direction; inactive = score below 0.9.
# Target: human Acid Phosphatase 1 (ACP1), ACP1 (gene 52) (UniProt P24666)
# Experiment: NVS_ENZ_hACP1: NovaScreen (NVS) Enzymatic Assay for human Acid Phosphatase 1 (ACP1) (AID 2283136)
# In short: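 Recombinant enzyme expressed in Sf9 cells, tested cell-free; activity read by fluorescence with electrophoretic mobility shift separation of substrate and product, 1.5 h after dosing. Primary screen in duplicate at 25 uM, actives then run in concentration series; loss of signal versus DMSO.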
# Chain of human Acid Phosphatase 1 (ACP1), ACP1 (gene 52) (P24666 whole entry, looked up): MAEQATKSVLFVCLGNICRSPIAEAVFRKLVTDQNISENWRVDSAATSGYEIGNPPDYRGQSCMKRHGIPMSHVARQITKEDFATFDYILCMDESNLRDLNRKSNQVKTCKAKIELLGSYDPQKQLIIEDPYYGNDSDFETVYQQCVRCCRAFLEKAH
Structure (SMILES),AC50,outcome
CNC(=S)S,9.04 µM (active),
CCCN(CCC)c1c([N+](=O)[O-])cc(S(N)(=O)=O)cc1[N+](=O)[O-],,inactive
C=CCC1=C(C)[C@@H](OC(=O)[C@@H]2[C@@H](C=C(C)C)C2(C)C)CC1=O,,inactive
